Reference: PubChem BioAssay AID504370 (National Center for Advancing Translational Sciences (NCATS), 2011)
Some of the results follow. Inconclusive results are not listed. The call rests on the fitted dose curve; in most records, active means well fitted inhibition curve with a large enough effect; inconclusive means small, poorly fitted or top-dose-only effect; inactive means flat fitted curve, though single readings scatter.

Experiment: qHTS Assay for Compounds Blocking the Interaction Between CBF-beta and RUNX1 for the Treatment of Acute Myeloid Leukemia: ME-1 cellular proliferation
Conditions: ME-1 cell proliferation, ATP luminescence, 48 h; series mostly up to 56.1 µM; activity change, negative = inhibition: at the top concentration
Source text: NIH Chemical Genomics Center [NCGC]
NIH Molecular Libraries Probe Production centers Network [MLPCN]
Assay Submitter (PI): Paul Liu
Core Binding Factor (CBF) abnormalities are associated with 20-25% of all acute myeloid leukemias (AML), of which 5-10% are further sub classified as acute myelomonocytic leukemia with eosinophilia, also known as M4Eo in the FAB classification scheme. This subtype of leukemia is usually associated with chromosome 16 inversion (p13:q22). Chromosome 16 inversion results in formation of the fusion oncogene CBFB-MYH11, which encodes the fusion protein CBF-beta-SMMHC.
It has been hypothesized that the interference of CBF-beta and RUNX1 binding could have therapeutic implications for patients with CBF mediated leukemias. We developed a CBF-beta and RUNX1 binding assay in AlphaScreenTM format and optimized it for high throughput screening to search for inhibitors. The goal of this project is to screen MLPCN's compound collection (MLSMR) for identifying the inhibitors of the interaction between CBF-beta and RUNX1 proteins as research probes. If these probes work well in the animal models, the ultimate goal of this project is to development a new drug treatment for this disease.
The present assay assesses compounds ability to slow cellular proliferation in a CBFb dependent cell line, ME-1.
2uL/well media was dispensed per well into 1536-well white solid-bottom plates using Multidrop Combi dispenser. Subsequently, 23 nL/well compound solutions or DMSO controls were dispensed to the assay plates via a pintool workstation. The cells were grown in T225 flasks to 70% confluence under a standard cell culture condition (ATCC), detached with 0.25% Trypsin/EDTA, and seeded at 250 cells/well in 5uL medium (Dulbecco's Modified Eagle Medium, 10% fetal bovine serum, 1x penicillin/streptomycin).

Activity change, negative = inhibition, inactive:
COc1cc(C(=S)NCc2ccccc2)cc(Br)c1O 3.26% [at 25.6 µM]
N#Cc1ccc(C(c2ccc(C#N)cc2)n2cncn2)cc1 -9.58% [at 25.6 µM]
CC[N+](C)(CC)CCC[n+]1c(-c2ccccc2)c2cc(N)ccc2c2ccc(N)cc21 -22.9%
CC(C)C(N)C(=O)OCCOCn1cnc2c(=O)[nH]c(N)nc21 (stereo not given) -4.01%
O=C(OCC1O[C@@H](OC(=O)c2cc(O)c(O)c(O)c2)[C@@H](OC(=O)c2cc(O)c(O)c(O)c2)[C@@H](OC(=O)c2cc(O)c(O)c(O)c2)[C@@H]1OC(=O)c1cc(O)c(O)c(O)c1)c1cc(O)c(O)c(O)c1 (stereo not given in full) -15.4%
